Experiment [1] deals with Proto-oncogene tyrosine-protein kinase receptor Ret (Homo sapiens), P07949 [Y791F]. As to conditions: at 1 µM.
Experiment [2] concerns the target Macrophage-stimulating protein receptor (Homo sapiens) (UniProt Q04912). As to conditions: at 0.1 µM.
The target is the same in experiment [3]. The following applies: at 1 µM.
In experiment [4] the target is Proto-oncogene tyrosine-protein kinase ROS (Homo sapiens) (UniProt P08922). As to conditions: at 0.1 µM.
The target is the same in experiment [5]. As to conditions: at 1 µM.
Experiment [6] deals with Proto-oncogene tyrosine-protein kinase Src (Homo sapiens) (UniProt P12931). As to conditions: at 0.1 µM.
Experiment [7] shares this target. The following applies: at 1 µM.
Experiment [8] addresses Tyrosine-protein kinase Srms (Homo sapiens) (UniProt Q9H3Y6). The following applies: at 0.1 µM.
Experiment [9] has the same target. The following applies: at 1 µM.
For experiment [10], the target named is Tyrosine-protein kinase SYK (Homo sapiens) (UniProt P43405). As to conditions: at 0.1 µM.
The target is the same in experiment [11]. The following applies: at 1 µM.
The target of experiment [12] is T1, Tyrosine-protein kinase Tec (Homo sapiens) (UniProt P42680).
T1 sequence (whole entry): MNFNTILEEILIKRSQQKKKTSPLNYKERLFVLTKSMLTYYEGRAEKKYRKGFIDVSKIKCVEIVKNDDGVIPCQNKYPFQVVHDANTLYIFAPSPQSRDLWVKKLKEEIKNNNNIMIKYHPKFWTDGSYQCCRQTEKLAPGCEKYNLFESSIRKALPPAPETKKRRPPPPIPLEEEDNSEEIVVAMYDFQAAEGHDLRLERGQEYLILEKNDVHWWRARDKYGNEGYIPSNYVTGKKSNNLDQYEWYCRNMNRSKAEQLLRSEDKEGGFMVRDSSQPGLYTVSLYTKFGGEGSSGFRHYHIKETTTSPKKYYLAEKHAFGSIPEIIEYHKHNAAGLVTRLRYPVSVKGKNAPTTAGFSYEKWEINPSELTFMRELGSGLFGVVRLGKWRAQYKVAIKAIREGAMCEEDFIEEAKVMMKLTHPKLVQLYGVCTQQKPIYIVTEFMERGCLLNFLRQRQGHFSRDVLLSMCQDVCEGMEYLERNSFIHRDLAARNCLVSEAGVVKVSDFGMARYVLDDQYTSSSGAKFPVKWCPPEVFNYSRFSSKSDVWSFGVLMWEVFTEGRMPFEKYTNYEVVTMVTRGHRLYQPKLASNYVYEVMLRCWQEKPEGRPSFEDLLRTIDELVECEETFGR
As to conditions: at 0.1 µM.

The target in experiment [13] is T1, Tyrosine-protein kinase Tec (Homo sapiens). The following applies: at 1 µM.
Experiment [14] has as its target Angiopoietin-1 receptor (Homo sapiens) (UniProt Q02763). As to conditions: at 0.1 µM.
Experiment [15] has the same target. The following applies: at 1 µM.
Experiment [16] deals with T2, Non-receptor tyrosine-protein kinase TNK1 (Homo sapiens) (UniProt Q13470).
T2 sequence (whole entry): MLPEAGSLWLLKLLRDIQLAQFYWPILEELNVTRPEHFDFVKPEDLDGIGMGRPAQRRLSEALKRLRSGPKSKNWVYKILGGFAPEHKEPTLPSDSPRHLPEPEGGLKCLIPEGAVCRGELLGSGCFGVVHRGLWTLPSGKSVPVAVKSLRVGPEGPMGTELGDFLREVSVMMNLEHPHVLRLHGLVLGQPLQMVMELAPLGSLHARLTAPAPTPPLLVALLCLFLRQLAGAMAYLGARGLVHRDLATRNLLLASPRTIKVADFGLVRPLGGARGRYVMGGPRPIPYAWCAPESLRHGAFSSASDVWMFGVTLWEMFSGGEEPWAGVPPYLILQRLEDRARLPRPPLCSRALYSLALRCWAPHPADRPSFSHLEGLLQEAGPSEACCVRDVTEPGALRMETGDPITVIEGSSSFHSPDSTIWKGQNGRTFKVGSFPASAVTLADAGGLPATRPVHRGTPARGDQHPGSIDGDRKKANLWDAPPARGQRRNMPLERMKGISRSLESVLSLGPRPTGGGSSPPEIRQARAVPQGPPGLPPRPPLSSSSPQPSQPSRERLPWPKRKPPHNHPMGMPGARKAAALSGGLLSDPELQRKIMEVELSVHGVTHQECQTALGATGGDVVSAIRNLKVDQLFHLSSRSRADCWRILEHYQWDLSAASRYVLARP
As to conditions: at 0.1 µM.

Experiment [17] deals with T2, Non-receptor tyrosine-protein kinase TNK1 (Homo sapiens). As to conditions: at 1 µM.
For experiment [18], the target named is Activated CDC42 kinase 1 (Homo sapiens) (UniProt Q07912). As to conditions: at 0.1 µM.
Experiment [19] has the same target. As to conditions: at 1 µM.
The target of experiment [20] is High affinity nerve growth factor receptor (Homo sapiens) (UniProt P04629). As to conditions: at 0.1 µM.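 Further: each value is a mean of replicate percent inhibition readings against TRKA kinase.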

Several values for one entry are separate records, joined by “and”; a condition that tells them apart may be missing. Identical values can stand only once.

Broadly, the inhibition is the change of the read-out against control, counted positive when it falls.

Macrophage-stimulating protein receptor (Homo sapiens), sequence (Q04912 25-304 limits assumed): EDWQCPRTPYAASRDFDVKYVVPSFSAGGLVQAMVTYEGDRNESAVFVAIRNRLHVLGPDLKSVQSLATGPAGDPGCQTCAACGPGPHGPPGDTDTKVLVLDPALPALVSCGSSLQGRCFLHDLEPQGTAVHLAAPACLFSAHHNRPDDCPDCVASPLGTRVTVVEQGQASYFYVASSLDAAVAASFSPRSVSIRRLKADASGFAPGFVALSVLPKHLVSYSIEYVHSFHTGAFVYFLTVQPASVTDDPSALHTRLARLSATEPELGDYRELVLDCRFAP
Macrophage-stimulating protein receptor (Homo sapiens), sequence (Q04912 310-1400 limits assumed): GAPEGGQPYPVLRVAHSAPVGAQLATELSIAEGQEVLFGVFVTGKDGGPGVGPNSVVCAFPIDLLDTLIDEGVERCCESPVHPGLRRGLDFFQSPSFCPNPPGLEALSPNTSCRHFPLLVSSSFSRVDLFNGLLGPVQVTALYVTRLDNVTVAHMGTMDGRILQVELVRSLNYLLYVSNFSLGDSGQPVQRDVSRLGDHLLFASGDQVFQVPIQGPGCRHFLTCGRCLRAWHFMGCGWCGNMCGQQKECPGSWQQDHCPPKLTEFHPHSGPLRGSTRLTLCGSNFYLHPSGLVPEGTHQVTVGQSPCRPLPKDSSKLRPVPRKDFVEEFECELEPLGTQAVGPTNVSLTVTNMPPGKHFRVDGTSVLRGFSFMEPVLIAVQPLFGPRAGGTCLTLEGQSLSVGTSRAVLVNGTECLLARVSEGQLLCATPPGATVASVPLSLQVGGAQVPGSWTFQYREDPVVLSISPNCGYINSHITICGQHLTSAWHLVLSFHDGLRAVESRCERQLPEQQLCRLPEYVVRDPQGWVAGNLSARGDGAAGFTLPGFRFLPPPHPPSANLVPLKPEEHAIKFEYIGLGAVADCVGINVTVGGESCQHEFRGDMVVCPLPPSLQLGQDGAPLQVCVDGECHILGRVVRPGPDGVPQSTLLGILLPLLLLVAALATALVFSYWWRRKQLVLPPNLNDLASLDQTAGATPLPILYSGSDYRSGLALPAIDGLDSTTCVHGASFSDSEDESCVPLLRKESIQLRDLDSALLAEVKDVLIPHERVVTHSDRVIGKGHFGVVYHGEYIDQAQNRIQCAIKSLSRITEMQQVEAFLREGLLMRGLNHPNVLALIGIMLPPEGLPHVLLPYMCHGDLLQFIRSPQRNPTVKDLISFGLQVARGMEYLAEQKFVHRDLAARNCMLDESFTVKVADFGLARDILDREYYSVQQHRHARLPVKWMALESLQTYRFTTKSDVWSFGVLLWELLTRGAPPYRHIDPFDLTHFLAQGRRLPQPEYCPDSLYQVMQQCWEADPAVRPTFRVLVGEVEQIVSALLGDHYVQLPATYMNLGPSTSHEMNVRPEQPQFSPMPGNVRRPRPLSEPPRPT
High affinity nerve growth factor receptor (Homo sapiens), sequence (P04629 33-796 limits assumed): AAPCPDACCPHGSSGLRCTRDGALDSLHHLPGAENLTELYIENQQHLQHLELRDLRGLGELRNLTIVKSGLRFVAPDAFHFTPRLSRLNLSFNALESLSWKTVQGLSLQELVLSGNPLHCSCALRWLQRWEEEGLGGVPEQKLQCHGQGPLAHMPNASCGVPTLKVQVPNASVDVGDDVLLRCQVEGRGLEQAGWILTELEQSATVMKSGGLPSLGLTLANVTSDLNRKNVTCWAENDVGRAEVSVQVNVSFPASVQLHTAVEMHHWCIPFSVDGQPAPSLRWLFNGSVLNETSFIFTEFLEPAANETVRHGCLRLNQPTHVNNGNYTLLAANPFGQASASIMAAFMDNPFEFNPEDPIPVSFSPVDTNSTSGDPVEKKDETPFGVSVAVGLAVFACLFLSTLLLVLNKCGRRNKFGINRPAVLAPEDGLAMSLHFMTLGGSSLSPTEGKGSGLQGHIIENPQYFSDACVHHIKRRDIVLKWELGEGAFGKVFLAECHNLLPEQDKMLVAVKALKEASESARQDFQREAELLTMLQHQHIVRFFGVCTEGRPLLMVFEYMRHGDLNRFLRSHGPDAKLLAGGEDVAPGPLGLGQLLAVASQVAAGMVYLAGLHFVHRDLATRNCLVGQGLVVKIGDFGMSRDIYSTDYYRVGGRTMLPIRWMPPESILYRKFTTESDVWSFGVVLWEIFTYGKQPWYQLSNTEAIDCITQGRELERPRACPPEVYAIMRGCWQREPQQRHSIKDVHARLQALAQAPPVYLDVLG
Proto-oncogene tyrosine-protein kinase Src (Homo sapiens), sequence (P12931 2-536 limits assumed): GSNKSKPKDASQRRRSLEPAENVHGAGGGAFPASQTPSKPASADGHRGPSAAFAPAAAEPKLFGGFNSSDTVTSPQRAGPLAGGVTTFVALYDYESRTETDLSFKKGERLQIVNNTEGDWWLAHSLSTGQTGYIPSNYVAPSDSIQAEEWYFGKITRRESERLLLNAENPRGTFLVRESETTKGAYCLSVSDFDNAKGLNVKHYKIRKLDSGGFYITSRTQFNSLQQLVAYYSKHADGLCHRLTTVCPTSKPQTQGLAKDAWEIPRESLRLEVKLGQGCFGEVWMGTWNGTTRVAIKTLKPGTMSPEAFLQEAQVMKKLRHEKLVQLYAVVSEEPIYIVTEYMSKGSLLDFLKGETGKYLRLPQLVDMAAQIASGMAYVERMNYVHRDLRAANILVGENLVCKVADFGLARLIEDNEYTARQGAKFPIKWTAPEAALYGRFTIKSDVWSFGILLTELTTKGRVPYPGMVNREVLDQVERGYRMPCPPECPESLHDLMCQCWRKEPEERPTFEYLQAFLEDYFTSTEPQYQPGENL
Proto-oncogene tyrosine-protein kinase receptor Ret (Homo sapiens), P07949 [Y791F], sequence (P07949 whole entry Y791F): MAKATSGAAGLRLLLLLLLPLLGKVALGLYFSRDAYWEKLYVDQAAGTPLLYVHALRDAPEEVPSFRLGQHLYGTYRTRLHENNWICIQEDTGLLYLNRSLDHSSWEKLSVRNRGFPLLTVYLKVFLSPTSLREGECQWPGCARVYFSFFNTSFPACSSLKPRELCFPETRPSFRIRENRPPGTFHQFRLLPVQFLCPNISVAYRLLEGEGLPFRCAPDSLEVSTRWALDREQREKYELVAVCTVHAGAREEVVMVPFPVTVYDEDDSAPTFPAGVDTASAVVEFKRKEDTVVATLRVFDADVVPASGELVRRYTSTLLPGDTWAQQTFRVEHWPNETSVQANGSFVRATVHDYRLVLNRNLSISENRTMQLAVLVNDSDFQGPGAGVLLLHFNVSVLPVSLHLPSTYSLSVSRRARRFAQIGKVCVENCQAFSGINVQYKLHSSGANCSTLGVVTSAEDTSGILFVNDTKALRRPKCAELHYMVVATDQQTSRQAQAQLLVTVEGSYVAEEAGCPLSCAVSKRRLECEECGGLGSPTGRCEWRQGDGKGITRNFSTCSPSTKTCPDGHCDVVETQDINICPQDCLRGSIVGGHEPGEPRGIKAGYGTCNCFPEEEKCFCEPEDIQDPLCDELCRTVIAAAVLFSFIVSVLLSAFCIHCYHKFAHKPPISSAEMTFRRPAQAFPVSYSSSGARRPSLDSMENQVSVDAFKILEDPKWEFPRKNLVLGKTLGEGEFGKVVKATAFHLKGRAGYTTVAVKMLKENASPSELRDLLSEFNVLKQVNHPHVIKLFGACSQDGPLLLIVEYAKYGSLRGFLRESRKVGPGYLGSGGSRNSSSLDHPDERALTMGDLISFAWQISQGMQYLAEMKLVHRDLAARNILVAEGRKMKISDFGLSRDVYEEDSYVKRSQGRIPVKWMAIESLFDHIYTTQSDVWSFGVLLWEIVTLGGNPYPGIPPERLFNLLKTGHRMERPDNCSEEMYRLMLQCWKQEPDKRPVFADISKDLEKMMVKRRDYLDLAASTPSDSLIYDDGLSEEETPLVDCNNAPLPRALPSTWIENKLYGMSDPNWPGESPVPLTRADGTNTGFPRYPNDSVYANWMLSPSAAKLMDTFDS
Angiopoietin-1 receptor (Homo sapiens), sequence (Q02763 whole entry): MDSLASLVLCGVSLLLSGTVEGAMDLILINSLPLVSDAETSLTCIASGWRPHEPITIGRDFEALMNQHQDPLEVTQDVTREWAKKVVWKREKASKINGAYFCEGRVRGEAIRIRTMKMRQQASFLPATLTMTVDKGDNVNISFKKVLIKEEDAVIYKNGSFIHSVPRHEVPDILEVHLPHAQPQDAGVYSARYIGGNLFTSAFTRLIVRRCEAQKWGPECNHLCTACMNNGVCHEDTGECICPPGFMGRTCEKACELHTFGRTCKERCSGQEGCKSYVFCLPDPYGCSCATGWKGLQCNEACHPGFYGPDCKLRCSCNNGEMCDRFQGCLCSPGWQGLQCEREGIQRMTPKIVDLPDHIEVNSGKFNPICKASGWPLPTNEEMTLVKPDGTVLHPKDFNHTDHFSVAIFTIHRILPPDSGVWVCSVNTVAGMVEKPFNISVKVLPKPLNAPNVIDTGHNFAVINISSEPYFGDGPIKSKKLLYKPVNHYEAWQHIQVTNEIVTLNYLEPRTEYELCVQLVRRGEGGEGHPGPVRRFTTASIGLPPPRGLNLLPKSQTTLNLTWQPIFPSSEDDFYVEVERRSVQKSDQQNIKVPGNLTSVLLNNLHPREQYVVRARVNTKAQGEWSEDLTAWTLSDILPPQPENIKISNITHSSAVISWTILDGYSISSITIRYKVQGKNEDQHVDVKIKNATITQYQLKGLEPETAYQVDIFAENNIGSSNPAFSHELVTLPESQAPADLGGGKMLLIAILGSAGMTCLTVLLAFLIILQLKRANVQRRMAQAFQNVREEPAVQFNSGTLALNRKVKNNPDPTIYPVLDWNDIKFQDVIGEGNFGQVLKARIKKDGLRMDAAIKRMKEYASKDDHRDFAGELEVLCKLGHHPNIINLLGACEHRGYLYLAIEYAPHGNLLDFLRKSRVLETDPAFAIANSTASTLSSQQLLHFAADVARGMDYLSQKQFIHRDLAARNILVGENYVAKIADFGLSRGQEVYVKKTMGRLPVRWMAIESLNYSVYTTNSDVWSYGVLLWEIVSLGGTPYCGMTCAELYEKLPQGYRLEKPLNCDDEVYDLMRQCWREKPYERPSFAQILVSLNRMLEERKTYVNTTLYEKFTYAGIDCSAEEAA

As for `Nc1nccc(-c2c(-c3ccc(F)cc3)ncn2C2CCNCC2)n1`, the inhibition in experiment [1] was 18.1% and 7.68%; in experiment [2], 7.21%; in experiment [3] it was -1.75% and 1.85%; in experiment [4], 1.07% and 4.79%; in [5] it was 8.31% and 7.82%; in experiment [6], -4.6% and -5.2%. For the same compound, the inhibition in experiment [7] is 0.47% and 5.61%; in experiment [8] it was -1% and 0.6%; in [9], 1.09% and -0.34%; in [10], 0.33% and 1.19%; in experiment [11] it was -2.74% and 1.45%; in [12], -2.4% and 0.94%. For the same compound, the inhibition was -2.93% and 2.08% in [13]; -0.35% and 2.75% in experiment [14]; 1.51% and 1.25% in experiment [15]; -6.18% and -1.13% in experiment [16]; -2.86% and -0.41% in experiment [17]; -1.87% and 0.84% in experiment [18]. In addition, the inhibition in [19] was -2.1% and 1.2%; in [20] it was -1.68% and 4.53%.

As to `Nc1ncnc2occ(-c3ccc(NC(=O)Nc4cc(C(F)(F)F)ccc4F)cc3)c12`, the inhibition in experiment [1] was 85.5% and 86.1%; in experiment [2], 6.58% and -2.93%; in [3], 12.2% and 2.9%; in experiment [4] it was 4.91% and 3.1%; in experiment [5], 28.1% and 13.7%; in [6], 10.1% and 1.77%. Moreover, the inhibition in experiment [7] was 48.3% and 31.9%; in [8] it was 0.41% and -0.6%; in experiment [9] it was 0.84% and 0.62%; in experiment [10], -4.8% and -1.07%; in [11], -9.91%; in [12] it was 3.07% and -2.99%. Besides, the inhibition in experiment [13] was 5.25% and -1.81%; in experiment [14], 63.7% and 59.4%; in experiment [15], 79% and 80.6%; in experiment [16] it was 10.7% and 2.54%; in [17] it was 50% and 25.8%; in experiment [18] it was 1.25% and -0.32%. Besides, the inhibition is 2.06% and -0.97% in experiment [19]; 57.1% and 36.6% in experiment [20].

For `N#Cc1cccc(Nc2ncc(-c3ccccc3)o2)c1`, the inhibition was 10.8% in [1]; -0.08% in experiment [2]; -1.06% in experiment [3]; 2.33% in [4]; 3.19% in experiment [5]; 6.64% in experiment [6]. In addition, the inhibition was 19.9% in experiment [7]; 2.21% in experiment [8]; 2.55% in experiment [9]; 1.05% in experiment [10]; -0.14% in [11]; 1.29% in [12]. For the same compound, the inhibition in experiment [13] worked out at 2.29%; in [14] it was 0.48%; in [15] it was 2.45%; in [16] it was 2.36%; in experiment [17] it was 15.4%; in [18] it was 0.46%. Further, the inhibition was 0.86% in [19] and -0.7% in [20].

With `Cc1c2ccc(N(C)c3ccnc(Nc4cccc(S(N)(=O)=O)c4)n3)cc2nn1C`, the inhibition in [1] stood at 80.3%; in [2], 2.6%; in experiment [3] it was 9.61%; in [4] it was 38.7%; in [5], 78.1%; in experiment [6] it was 40.5%. Also, the inhibition in experiment [7] was 82.8%; in experiment [8], 1.27%; in [9] it was 17.6%; in [10], -4.22%; in [11], -6.33%; in experiment [12], 13.8%. Further, the inhibition in experiment [13] came out at 50.2%; in experiment [14] it was 12.4%; in experiment [15], 53%; in experiment [16], 16.6%; in experiment [17] it was 60.1%; in experiment [18], 1.67%. For the same compound, the results for the inhibition in experiment [19] and in experiment [20] were 4.21% and 4.18%, respectively.

Take `FC(F)(F)CNc1nccc(-c2cnn3ncccc23)n1`: the inhibition in experiment [1] was 2.92%; in [2], 1.76%; in experiment [3] it was -1.8%; in experiment [4], -0.19%; in [5] it was 2.27%; in [6] it was 3.96%. For the same compound, the inhibition is 3.98% in experiment [7]; -5.51% in experiment [8]; -3.04% in experiment [9]; -0.18% in experiment [10]; -3.33% in experiment [11]; 0.22% in experiment [12]. Moreover, the inhibition worked out at 2.62% in experiment [13]; 1.95% in [14]; 3.61% in [15]; 0.51% in experiment [16]; 4.99% in experiment [17]; 0.71% in experiment [18]. Also, the inhibition in experiment [19] was -0.17%; in experiment [20], -0.41%.

As to `CS(=O)(=O)Nc1ccc(-c2cc(-c3ccccc3)cc(C(N)=O)c2N)cc1`, the inhibition in [1] is 3.96%; in experiment [2], -0.02%; in experiment [3], -1.34%; in [4] it was 4.8%; in experiment [5], 6.51%; in experiment [6], 2.73%. Moreover, the inhibition in experiment [7] is 4.51%; in experiment [8], -2.19%; in experiment [9], -2.04%; in experiment [10] it was -0.83%; in [11], 0.38%; in [12] it was 0.8%. Further, the inhibition in experiment [13] is 1.3%; in experiment [14], 0.34%; in experiment [15], 0.58%; in [16], 1.13%; in experiment [17] it was 5.5%; in [18], -0.09%. Also, the results for the inhibition in experiment [19] and in experiment [20] were -0.33% and 3.2%, respectively.

As to `Fc1ccc(Nc2nccc(-c3c(-c4ccc(C(F)(F)F)cc4)nn4ncccc34)n2)cc1F`, the inhibition in experiment [1] was 4.13%; in experiment [2], -2.05%; in experiment [3], 4.5%; in experiment [4] it was 6.56%; in [5] it was 8.15%; in [6], -0.44%. Further, the inhibition in experiment [7] was 6.45%; in experiment [8], 0.3%; in experiment [9], -1.61%; in [10], -5.43%; in experiment [11], -0.68%; in [12], 4.32%. The inhibition in experiment [13] was 6.72%; in experiment [14] it was 1.72%; in experiment [15] it was 1.95%; in experiment [16] it was 3.85%; in experiment [17], -0.46%; in [18] it was 1.2%. The values for the inhibition in [19] and in [20] were 0.83% and 2.39%, respectively.
